High-throughput results from PubChem BioAssay.
This is a sample that favours compounds with a hit; in the whole collection about 2.9% have one here.
KDM5B inh: KDM5B demethylase inhibition; Q9UGL1; 2.6% of 220,000 active; KDM5B demethylase, FDH-coupled NADH fluorescence (FDH is formaldehyde dehydrogenase); Potency, µM (top dose mostly 57.7 µM), hits mostly inhibitors; further: nearly all actives have a fitted effect of over 70% in size
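KDM5BΔAP (200 nM final) in 50 mM HEPES pH 7.5, 0.01% Tween-20 was preincubated 10 min at RT with compound over a concentration range. Substrate mix (H3K4me3 12.5 µM, α-KG 25 µM, Fe²⁺, ascorbate, NAD⁺, FDH) was added, and NADH fluorescence change over 30 min gave dose-response curves.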
IP6K1 inhibitor: inhibitors of human IP6K1. IP6K1 kinase, ADP-Glo luminescence, 2 h; stronger effect = lower value. activity change, % (series mostly up to about 58 µM). 0.81% of 140,000 active. AID 1645851; in the data active means activity change below about -25%
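ADP-Glo luminescence measures ADP made by human IP6K1 during a 2 h RT reaction with ATP/IP6 (mix at 1.3 mM/130 uM); top library doses 57.5 and 19.1 uM final.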
SNCA expr inh: SNCA gene expression inhibition; HEK-293 SNCA-luciferase knock-in, luminescence, 24 h; Potency, µM (highest dose often 57.2 µM), hits mostly inhibitors; 0.17% of 140,000 active; AID 1671194; further: nearly all actives have a fitted effect of over 45% in size
SNCA viab count: cell viability loss counter-screen. AID 1671193. HEK-293-SNCA-luc viability, GF-AFC fluorescence, 24 h. Potency, µM (series often up to 57.1 µM), most hits filed as cytotoxic. 0.12% of 150,000 active; further: nearly all actives have a fitted effect of over 30% in size
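Cytotoxicity counterscreen: after 24 h compound treatment of genome-edited SNCA-luciferase HEK-293 cells, live-cell protease substrate GF-AFC read by fluorescence after 30 min; activity scaled between DMSO (0%) and medium-only (-100%), curves Hill-fitted.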
IP6K1 inh cnf: human IP6K1 inhibition, confirmatory | shares compounds with IP6K1 inhibitor | recombinant IP6K1 kinase, ADP-Glo luminescence, 2 h | Potency, µM (doses to about 49 µM), usual class: inhibitors | 13% of 1,200 active; further: nearly all actives have a fitted effect of over 65% in size
Each line names hits and unclear results; the compound was inactive in the other large screens (follow-up assays come after a bar, where shown); ! = not active in a repeat. Unless noted, the call rests on the fitted dose curve; in most records, active means well fitted curve in the direction sought with a large enough effect; inconclusive means small, poorly fitted or top-dose-only effect, or another doubt; inactive means no such curve, though single readings can be large; an effect the other way counts as inactive or inconclusive.

Cc1ccccc1-c1nc(NCc2cccs2)c2ccccc2n1	none (no result: KDM5B inh, IP6K1 inhibitor) | IP6K1 inh cnf inactive
OC1(CN2CCCCC2)CCN(Cc2cnn(-c3ccccc3Cl)c2)C1 (centres undefined)	KDM5B inh inconclusive, IP6K1 inhibitor -36 | IP6K1 inh cnf inactive
Cc1ccc(S(=O)(=O)c2[nH]c(-c3ccccc3)nc2SCC(=O)O)cc1	IP6K1 inhibitor -26 | IP6K1 inh cnf inactive
Cc1ccoc1C(=O)N1C[C@@H](CO)[C@H](c2ccccn2)C1	IP6K1 inhibitor -40 | IP6K1 inh cnf inactive
c1ccc(-c2ccnc(NCCOc3cccc4cccnc34)n2)nc1	KDM5B inh 20µM, IP6K1 inhibitor -31 | IP6K1 inh cnf inactive
CCOc1ccc(-c2cc(C(=O)Nc3ccc(NC(C)=O)cc3)no2)cc1	KDM5B inh inconclusive, IP6K1 inhibitor -27 | IP6K1 inh cnf inactive
COc1ccc2nc3n(c2c1)[C@@H](CNC(=O)c1ccc(F)cc1)COC3	KDM5B inh 35µM, IP6K1 inhibitor -26 | IP6K1 inh cnf inconclusive
Cn1cccc1C(=O)N[C@@H]1CN(c2ncccn2)C[C@H]1CO	KDM5B inh inconclusive
COCCNC(=O)C1(C)CCc2cnc(Nc3ccccc3)nc21 (centres undefined)	none
O=C([C@H]1CCC[C@H](O)C1)N1CCN(c2ccnc3nncn23)CC1	KDM5B inh inconclusive
CS(=O)(=O)N1CCC(C2CCN(C(=O)Cc3ccccc3F)C2)CC1 (centres undefined)	none
Cc1cnc2c(S(=O)(=O)NCC(C)N3CCOCC3)cccc2c1 (centres undefined)	none (no result: IP6K1 inhibitor, SNCA expr inh, SNCA viab count)
CCN(CC)C(=S)SSC(=S)N(CC)CC	IP6K1 inhibitor -56!, SNCA expr inh inconclusive, SNCA viab count inconclusive (no result: KDM5B inh) | IP6K1 inh cnf 8.9µM
COCC(=O)N1CCN2C(=O)c3cc(-c4ccc5c(c4)OCO5)ccc3NC(=O)[C@H]2C1	KDM5B inh inconclusive
C=CCNc1oc(COc2ccc(F)cc2)nc1C#N	none (no result: IP6K1 inhibitor, SNCA expr inh, SNCA viab count)
CCN(CC)c1ccc(C(=C2C=CC(=[N+](CC)CC)C=C2)c2cc(S(=O)(=O)O)ccc2S(=O)(=O)[O-])cc1	IP6K1 inhibitor -51 (no result: KDM5B inh) | IP6K1 inh cnf inconclusive
COc1ccc2[nH]cc(C(C(=O)O)N3CCN(Cc4cccc5ccccc45)CC3)c2c1 (centres undefined)	none (no result: IP6K1 inhibitor, SNCA expr inh, SNCA viab count)
CCC(=O)c1c(O)cc(O)cc1O	IP6K1 inhibitor -29 (no result: KDM5B inh) | IP6K1 inh cnf inconclusive
CCOC(=O)c1ccc2c(c1)[C@@H]1C=CC[C@@H]1[C@H](c1cccc(OC)c1OC)N2	KDM5B inh inconclusive
CCOCCCNC(=O)c1ccc2c(c1)NC(=O)C(CS(=O)(=O)Cc1ccc(F)cc1Cl)N2 (centres undefined)	KDM5B inh inconclusive, IP6K1 inhibitor -43 | IP6K1 inh cnf inactive
Cn1nnnc1Sc1ncnc2scc(-c3ccc(Br)cc3)c12	none (no result: KDM5B inh, IP6K1 inhibitor, SNCA expr inh, SNCA viab count) | IP6K1 inh cnf inactive
O=C(c1cccc(Cl)c1)N(Cc1cccc(F)c1)C1CCS(=O)(=O)C1 (centres undefined)	IP6K1 inhibitor -37 | IP6K1 inh cnf inactive
COc1cccc(OC(=O)CSc2nnc(-c3ccc4c(c3)OCO4)o2)c1	KDM5B inh inconclusive, IP6K1 inhibitor -32, SNCA expr inh inconclusive | IP6K1 inh cnf inconclusive
CNc1nc2c(s1)C(c1ccc(Cl)cc1)CC(=O)N2 (centres undefined)	KDM5B inh 32µM, IP6K1 inhibitor -28 | IP6K1 inh cnf 16µM
COCCOC1CCOC2(CCN(C(=O)c3ccc4ccccc4n3)CC2)C1 (centres undefined)	none
Cc1ccc(CS(=O)(=O)c2ncc(Cl)c(C(=O)Nc3nc4ccc(F)cc4s3)n2)cc1	KDM5B inh inconclusive, IP6K1 inhibitor -28, SNCA expr inh inconclusive | IP6K1 inh cnf inactive
C[C@]1(C2CCCC2)Cc2cc(OCC(=O)O)c(Cl)c(Cl)c2C1=O	IP6K1 inhibitor -42 (no result: KDM5B inh, SNCA expr inh) | IP6K1 inh cnf 7.3µM
COc1ccc(C(=O)Nc2ccc(NC(=O)c3cccs3)cc2)cc1OC	KDM5B inh inconclusive, IP6K1 inhibitor -56, SNCA viab count inconclusive | IP6K1 inh cnf inactive
Cn1c2c(c3cc(F)ccc31)CN(C(=O)Nc1ccccc1)CC2	KDM5B inh inconclusive
COC(=O)c1ccccc1NC(=O)c1cnc2c(-c3cccc(C)c3)c(C)nn2c1C	none
Cc1noc2c(-c3ccsc3)cc(-c3cccnc3)nc12	KDM5B inh inconclusive
COc1ccc(Nc2cc(-c3cccs3)nc3c(C)noc23)cc1OC	KDM5B inh inconclusive
Cc1cc(C(F)(F)F)nn1CC(=O)NCC1Cn2cccc2CN1Cc1ccccc1 (centres undefined)	KDM5B inh inconclusive
CN(C)c1ccc(C(=O)NCC2CCN(c3cc(-c4ccc(F)cc4)[nH]n3)CC2)cc1	KDM5B inh inconclusive
O=C1NC2(CCN([S+](=O)([O-])c3ccccc3)C2)COc2ccccc21 (centres undefined)	none
COc1ccc(-c2ccc3nnc(CNC(=O)Cc4cccc(F)c4)n3n2)cc1	KDM5B inh inconclusive
C/C=C/C=C/C=C/C(=O)O[C@@H]1[C@@H](OC)C2=C(C(=O)N(C(C)C(=O)O)C2)[C@@]2(C)CCCC(C)(C)[C@H]12 (some centres undefined)	none (no result: KDM5B inh, SNCA expr inh) | IP6K1 inh cnf inactive
CC(C)c1ccc(Nc2c(-c3ccsc3)nc3ccc(Cl)cn23)cc1	IP6K1 inhibitor -31 | IP6K1 inh cnf inactive
Cn1ccnc1CN1C(=O)CO[C@H](c2ccc(NC(=O)c3cc(F)cc(F)c3)cc2)[C@H]1CO	none
